Results on 103 compounds are retold here after PubChem BioAssay AID372 (MTDP, 2006).

The whole screen tested about 100,000 compounds, of which about 770 (0.77%) were called active. Many of the other results were omitted from the sample, so actives are more common in it than they were. Values without a mark were called inactive. Cut-off read from the data, not from the text of the source: active = inhibition above about 50%; inactive = the rest.

For the assay, the target named is Gag-Pol polyprotein (Human immunodeficiency virus type 1 group M subtype B (isolate HXB2)) (UniProt P04585). In words: RNase H inhibition, HIV 1 Gag Pol polyprotein, FRET biochemical assay, screening (AID 372). The note with it: HIV-1 RT RNase H, FRET RNA/DNA substrate fluorescence; at 10 µM; hits give high values.
Regarding `Cc1ccc(C(=O)Nc2ccc3nn(-c4ccc(F)cc4)nc3c2)cc1[N+](=O)[O-]`, the inhibition was 40%.
Then `Cc1ccc(N2C(=O)NC(=O)/C(=C/c3cn(CC(=O)Nc4ccccc4)c4ccccc34)C2=O)cc1`, with 43%.
Then `Cc1ccc(NC(=O)c2c(NC(=O)c3ccc([N+](=O)[O-])cc3)sc3c2CCCC3)cc1`, with 0%; and `O=C(c1nn2c(c1Br)NC(c1cccs1)CC2C(F)(F)F)N1CCOCC1` (stereo not drawn), with 0%.
In the case of `COc1ccc(Cc2ccc(OC)cc2)cc1`, the inhibition was 5%.
To `O=C(/C=C/c1ccc(-c2ccccc2[N+](=O)[O-])o1)Nc1ccc(-c2nc3cc(Cl)ccc3o2)cc1` belongs 53% (active); to `COc1cccc(OCCCCOc2ccc(Cl)cc2C)c1`, 29%; to `COc1ccc(C(=O)N2CCN(C(c3ccccc3)c3ccccc3)CC2)cc1OC`, 13%.
Then `CC(NC(=O)CSCc1ccc(Cl)cc1)c1ccccc1` (stereo not drawn), with 6%.
Then `CCc1c(C)c2ccc(OC)c(C)c2oc1=O`, with 8%; and `O=C(Nc1nc2ccccc2n1Cc1ccc(Cl)cc1)c1ccc(Cl)cc1`, with 11%.
Take `O=C(Nc1nnc(Cc2ccc(Cl)cc2Cl)s1)Nc1ccc(Cl)cc1Cl`: the inhibition is 66% (active).
Regarding `CC1=C(C#N)C(=O)NC(=O)/C1=C\c1ccc(-c2cc(C)c(C)cc2[N+](=O)[O-])o1`, the inhibition was 56% (active).
To `CC(=O)C1=C(Nc2ccc(Br)cc2)CC(C)(O)C(C(C)=O)C1c1ccc([N+](=O)[O-])cc1` (stereo not drawn) belongs 4%; to `COc1cc(C(=O)N/C(=C/c2ccc(Br)cc2)C(=O)NC(C)C(=O)O)cc(OC)c1OC` (stereo not drawn), 3%.
To `CCOC(=O)C1=C(C)N=c2s/c(=C\c3ccc(-c4ccc(Cl)cc4)o3)c(=O)n2C1c1ccc(OC)c(OC)c1` (stereo not drawn) belongs 13%; to `Cc1cc(C(=O)Nc2ccc(S(=O)(=O)Nc3nccs3)cc2)ccc1[N+](=O)[O-]`, 6%; to `Cc1ccc2nc(-c3ccc(Cl)c(NC(=S)NC(=O)c4ccccc4C)c3)oc2c1`, 42%.
Regarding `Cc1ccc(N=C2NC(=O)/C(=C\c3ccc(C)o3)S2)cc1`, the inhibition is 52% (active).
For the compound `Cc1c(OCc2c(F)cccc2Cl)ccc2c3c(c(=O)oc12)CCC3`, the inhibition was 0%.
For the compound `CC(C)(C)C1=CC(C(C)(C)C)=C(Cl)C(=O)C1=O`, the inhibition was 69% (active).
Turning to `Fc1cccc(-c2n[nH]c(=S)n2-c2ccccc2)c1`, the inhibition was 5%.
Turning to `O=C(Nc1ccc(O)cc1)c1ccc(N2C(=O)c3cccc([N+](=O)[O-])c3C2=O)cc1`, the inhibition is 3%.
As for `O=C(NC(=S)Nc1cc(Cl)c(Cl)cc1Cl)c1ccc(F)cc1`, the inhibition was 13%.
Turning to `CS(=O)(=O)N(CC(=O)Nc1cccc2ccccc12)c1cccc(Cl)c1`, the inhibition is 10%.
Consider `Nc1c(S(=O)(=O)O)cc(S(=O)(=O)O)c2cccc(O)c12`, for which the inhibition was 23%.
In the case of `O=C(Nc1ccc(O)cc1)Nc1ccc(Cl)cc1`, the inhibition is 17%.
Take `CC(C)c1ccccc1OCCCN1CCCC1`: the inhibition was 3%.
Turning to `COc1cccc(/C=C2\N=C(c3cccs3)OC2=O)c1OC`, the inhibition was 8%.
On to `COc1ccc(/C=C2\SC(=S)N(CCC(=O)OC3CCCCC3)C2=O)cc1`, for which the inhibition is 4%.
To `C=CCc1cccc2cc(C(=O)Nc3ccc(NC(C)=O)cc3)c(=O)oc12` belongs 10%; to `CCOC(=O)C1=C(C)N=c2s/c(=C\c3ccc(-c4ccc(OC)cc4[N+](=O)[O-])o3)c(=O)n2C1c1ccc(SC)cc1` (stereo not drawn), 52% (active).
As to `Cc1ccc(N2C(=O)c3ccccc3C2=O)cc1C`, the inhibition is 5%.
Then `Nc1c2c(cc3ccccc13)C(=O)c1ccccc1C2=O`, with 46%.
To `COc1ccc(S(=O)(=O)n2nnc3ccccc32)c2ccccc12` belongs 55% (active).
Then `Nc1nc(CN2C(=O)c3ccccc3C2=O)cs1`, with 2%; and `CCN(CC)CCCCCCOc1ccccc1OC`, with 8%.
Regarding `O=C(CN1C(=O)c2cccc3cccc(c23)C1=O)NCc1ccc2c(c1)OCO2`, the inhibition was 5%.
With `CCCC1=C(C(=O)OCC)C(c2ccc(Cl)cc2Cl)NC(=O)N1` (stereo not drawn), the inhibition was 4%.
Then `Cc1cc(Cl)ccc1OC(C)C(=O)N1CCN(c2cccc(Cl)c2)CC1` (stereo not drawn), with 10%; and `COc1cc(/C=C2\SC(N)=NC2=O)cc(Br)c1OC(=O)c1cccc2ccccc12`, with 35%.
As to `CCCC(=O)Nc1ccc(NC(=O)c2ccccc2[N+](=O)[O-])cc1`, the inhibition is 7%.
For the compound `CCCC1=C(C(=O)OCC)C(c2cc(C)c(OC)cc2C)C(C#N)=C(N)O1` (stereo not drawn), the inhibition is 2%.
To `COc1cc(/C=C2/C(=O)NN(c3ccc(C)c(C)c3)C2=O)ccc1O` belongs 25%; to `O=C(Cc1ccc(Cl)cc1)Nc1ccc2nn(-c3ccc(Cl)cc3)nc2c1`, 51% (active).
To `Cc1nnc(Nc2ccc3c(c2)ncn3C)c2ccccc12` belongs 0%; to `O=C(COc1ccc(Br)cc1)Nc1ccc(F)cc1F`, 0%.
Then `CCOC(=O)/C(C#N)=C1/C=C(c2ccccc2)N=C(c2ccccc2)N1`, with 16%; and `CCCCCCCC(=O)NNC(=O)c1cccs1`, with 0%; and `O=C1NC(=S)N(c2ccccc2)C(=O)/C1=C/c1cccn1-c1ccccc1`, with 10%.
On to `Cc1ccc(-c2ccccc2)n1-c1ccc(O)c(C(=O)O)c1`, for which the inhibition is 6%.
On to `COc1ccc(Cl)cc1C(=O)Nc1cccc(-c2nc3ncccc3o2)c1C`, for which the inhibition was 3%.
To `Cc1sc(NC(=O)/C=C/c2ccc(Cl)cc2Cl)c(C(N)=O)c1C` belongs 26%; to `CCOC(=O)C1=C(C)N=c2s/c(=C\c3ccc(-c4cc(Cl)ccc4C)o3)c(=O)n2C1c1ccc(OC)cc1` (stereo not drawn), 15%.
To `Cc1cc(/C=C2/C(=O)NC(=O)N(Cc3ccco3)C2=O)c(C)n1-c1ccc(Cl)cc1` belongs 12%.
Take `CC(=O)Nc1ccc2c(c1)C(=O)OC2(c1ccc(N(C)C)cc1)c1ccc(N(C)C)cc1`: the inhibition was 17%.
Then `CC1CC(N(C(=O)c2ccc(Cl)cc2)c2ccccc2)c2ccccc2N1` (stereo not drawn), with 10%; and `Cc1cc(=O)[nH]c(N/N=C/c2ccc(O)cc2)n1`, with 2%.
To `CC1=NN(c2ccc(S(N)(=O)=O)cc2)C(=O)/C1=C\c1ccc(-c2cccc(Cl)c2C)o1` belongs 67% (active).
Consider `COc1ccc(C(=O)Nc2ccc3oc(-c4ccccc4)nc3c2)cc1Cl`, for which the inhibition is 4%.
Then `CCN(CC)CCOc1c(Cl)cc(C)cc1Cl`, with 2%.
Then `O=C1NC(=Nc2cccc(O)c2)S/C1=C/C(Cl)=C/c1ccc([N+](=O)[O-])cc1`, with 51% (active).
Then `O=c1/c(=C/c2cc([N+](=O)[O-])ccc2OCCCOc2ccccc2)sc2nc3ccccc3n12`, with 4%; and `O=C1NC(=O)N(c2ccccc2F)C(=O)/C1=C/c1ccc(OCc2cccc(C(=O)O)c2)cc1`, with 4%; and `CSc1nc2ccccc2n1CCOc1ccc(C)cc1`, with 8%.
As to `O=C(O)Cn1cc(/C=C2\C(=O)NC(=S)N(c3ccccc3F)C2=O)c2ccccc21`, the inhibition was 55% (active).
For `O=C(Nc1ccc(-c2nc3ccc(NC(=O)c4ccccc4)cc3[nH]2)cc1)c1ccccc1`, the inhibition was 4%.
On to `COc1ccc(OC)c(C2C(C(C)=O)=C(O)C(=O)N2CC2CCCO2)c1` (stereo not drawn), for which the inhibition was 0%.
Then `CC(NC(=O)CSc1nnc(-c2cccc(F)c2)n1-c1ccccc1)c1ccccc1` (stereo not drawn), with 15%.
On to `Cc1cc([N+](=O)[O-])ccc1NC(=O)c1ccccc1`, for which the inhibition is 11%.
Then `Cc1cccc(C(=O)Nc2cccc(C(=O)Nc3ccccc3Cl)c2)c1`, with 13%; and `COc1ccc2oc(=O)c(-c3csc(Nc4ccc(C(C)=O)cc4)n3)cc2c1`, with 1%; and `CC1=C(C(=O)OCC2CCCO2)C(c2cc3c(cc2[N+](=O)[O-])OCO3)C2=C(CCCC2=O)N1` (stereo not drawn), with 6%.
Regarding `COc1ccc(Nc2nc(-c3cc4cc(OC)ccc4oc3=O)cs2)cc1`, the inhibition was 13%.
On to `COc1cc([N+](=O)[O-])ccc1-c1ccc(/C=C2\C(=O)N(c3ccc(C(=O)O)cc3)N=C2C)o1`, for which the inhibition is 26%.
To `CC(=O)C1C(=O)C=C(c2cccs2)CC1c1ccccc1` (stereo not drawn) belongs 0%; to `CCc1ccc(OCCCN2CCOCC2)cc1`, 3%.
To `O=C(Nc1ccc(-c2nc3cc(Cl)ccc3o2)cc1)c1sc2ccccc2c1Cl` belongs 41%; to `O=C(Nc1cccc(Cl)c1Cl)c1ccc(-c2ccc(Br)cc2)o1`, 57% (active).
To `COc1ccc(C2=CC(=O)c3ccccc3C2=O)cc1` belongs 40%; to `COC(=O)c1ccccc1NS(=O)(=O)c1ccc(Cl)cc1`, 12%; to `COc1cccc(NC(=O)Nc2nnc(-c3ccccc3F)s2)c1`, 53% (active).
For the compound `COc1ccc2ccccc2c1/C=C1/SC(NC(C)=O)=NC1=O`, the inhibition is 52% (active).
For `CCOC(=O)c1c(NC(=O)COc2ccc(Cl)cc2C)sc(C(N)=O)c1C`, the inhibition is 12%.
To `Cc1ccc(/C=N/NC(=O)Cc2ccc(Cl)cc2)o1` belongs 7%; to `O=C1N=c2ccccc2=C1c1sc(=S)n(-c2ccc(Cl)cc2)c1O`, 0%.
With `CN1C(=O)C(=Cc2ccc(-c3ccc(Cl)c([N+](=O)[O-])c3)o2)C(=O)N(C)C1=S`, the inhibition is 30%.
For the compound `O=C(NC(=S)Nc1ccc2oc(-c3cccc(Cl)c3)nc2c1)c1ccc(F)cc1`, the inhibition was 18%.
To `O=C1N=c2ccc(Br)cc2=C1c1sc(=S)n(-c2ccc(Cl)cc2)c1O` belongs 51% (active); to `O=Cc1cc(Cl)c(OCc2ccc([N+](=O)[O-])cc2)c(Cl)c1`, 25%; to `COc1cccc(NC(=O)c2ccc(CN(c3ccc(C)c(C)c3)S(C)(=O)=O)cc2)c1`, 3%.
Regarding `COc1ccc(C(=O)NC(=S)Nc2ccc3nn(-c4ccccc4)nc3c2)cc1[N+](=O)[O-]`, the inhibition was 56% (active).
For the compound `CCc1nn(-c2ccccc2)c2nc(-c3ccccc3C)c3cc(OC)c(OC)cc3c12`, the inhibition was 13%.
On to `CC(C)(C)c1ccc(C(C)(C)C)c(Oc2ccccc2)c1O`, for which the inhibition was 8%.
To `O=C1c2ccc(-c3nc4ccccc4c(=O)o3)cc2C(=O)N1c1cccc(I)c1` belongs 0%; to `COc1nc(S(=O)(=O)c2ccc(C)cc2)c(Cl)s1`, 0%.
On to `COc1cccc(NC(=O)c2ccc(C(C)(C)C)cc2)c1`, for which the inhibition is 11%.
With `Cn1cc(/C=C2/SC(=O)N(c3ccccc3)C2=O)c2ccccc21`, the inhibition is 12%.
Then `Cc1ccc(N2NC(=O)/C(=C/c3ccc(-c4cc([N+](=O)[O-])ccc4C)o3)C2=O)cc1`, with 13%.
For `S=c1[nH]c2ccccc2n1CCOc1ccccc1`, the inhibition was 30%.
Take `CCOC(=O)c1sc(NC(=O)c2ccc(Br)o2)c(C(N)=O)c1C`: the inhibition was 0%.
Then `O=C(Nc1ccc([N+](=O)[O-])cc1)c1ccc(-c2ccc(Cl)c(Cl)c2)o1`, with 50% (active); and `COC(=O)c1ccccc1NS(=O)(=O)c1ccccc1`, with 57% (active).
